Inconclusive results are not listed. Activity calls are given as the source filed them. Unless noted, calls follow the shape of the dose curve; as a rule, active = well fitted curve in the direction sought with a large enough effect; inconclusive = small, poorly fitted or top-dose-only effect, or another doubt; inactive = no such curve, though single readings can be large; an effect the other way counts as inactive or inconclusive.
What was measured:
[1] = qHTS assay to identify small molecule inhibitors of chordoma cells - UCH-1 (AID 1259355); conditions: UCH-1 chordoma viability, CellTiter-Glo, 48 h, combination, with auranofin plus four topoisomerase inhibitors; series mostly up to 46.1 µM; also: nearly all actives have a fitted effect of over 55% in size
Procedure, shortened: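 Screening used approved and investigational drugs in 15-point titration against 800 seeded cells per well. A fixed combination of auranofin with camptothecin, doxorubicin, rubitecan and topotecan followed compound addition, and growth was scored by CellTiter-Glo after 48hr.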

[2] = qHTS assay to identify small molecule inhibitors of chordoma cells - UCH-2 (AID 1259356); conditions: UCH-2 chordoma viability, CellTiter-Glo ATP luminescence, 48 h; series mostly up to 46.1 µM
[3] = Identifying Small Molecule Inhibitors of Pancreatic Cancer Stem Cells (SN12C, Adherent) (AID 1259358); conditions: viability/growth inhibition; series mostly up to 46.1 µM;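 also: cell survival measured after 48 h of compound exposure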
Procedure, shortened: (§1)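 Endpoint: ATP-based luminescence, 48 h drug exposure. Bortezomib at 9.2 uM final as full-kill control; DMSO vehicle as negative control; activity normalized between vehicle and cell-free wells.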

[4] = Identifying Small Molecule Inhibitors of Pancreatic Cancer Stem Cells (SN12C, Spheroid) (AID 1259360); conditions: series mostly up to 46.1 µM
Procedure, shortened: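 Viability is scored by CellTiter-Glo luminescence 48 h after dosing, expressed as percent activity against vehicle and no-cell references. Spheroid formats rely on cells cultured 14 days in stem cell media beforehand.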

[5] = Identifying Small Molecule Inhibitors of Pancreatic Cancer Stem Cells (A278, Adherent) (AID 1259361); conditions: series mostly up to 46.1 µM; also: nearly all actives have a fitted effect of over 35% in size
Procedure, shortened: as §1

[6] = P-glycoprotein substrates identified in KB-8-5-11 adenocarcinoma cell line, qHTS therapeutic library screen (AID 1346987); conditions: KB-8-5-11 (P-gp overexpressing) viability, CellTiter-Glo, 72 h; series mostly up to 44.5 µM; also: nearly all actives have a fitted effect of over 65% in size
Procedure, shortened: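 Human cervical adenocarcinoma KB-8-5-11 cells, selected in colchicine to over-express P-gp and assayed without it, were exposed for 72 h to titrated compounds. An ATP-based luminescent viability signal gave AC50.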

[7] = Natriuretic polypeptide receptor (hNpr1) antagonism - Pilot counterscreen GloSensor control cell line (AID 1347045; calls by dose curve); conditions: HEK293 cGMP GloSensor cells, SNP-stimulated luminescence, 20 min; series mostly up to 38.3 µM
Procedure, shortened: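 The SNP-driven cGMP luminescence signal (50 uM, 20 min, room temperature) was measured in GloSensor HEK293 control cells. Compounds were tested as a LOPAC titration series and preincubated for 30-50 min.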

[8] = target: Atrial natriuretic peptide receptor 1 (Homo sapiens) (UniProt P16066); assay: Natriuretic polypeptide receptor (hNpr1) antagonism - Pilot screen (AID 1347049; calls by dose curve;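 also: agonist-evoked cGMP luminescence read 20 min after hNppA addition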); conditions: hNpr1 cells, antagonist mode cGMP read-out; series mostly up to 57.5 µM
Atrial natriuretic peptide receptor 1 (Homo sapiens), sequence (P16066 whole entry, looked up): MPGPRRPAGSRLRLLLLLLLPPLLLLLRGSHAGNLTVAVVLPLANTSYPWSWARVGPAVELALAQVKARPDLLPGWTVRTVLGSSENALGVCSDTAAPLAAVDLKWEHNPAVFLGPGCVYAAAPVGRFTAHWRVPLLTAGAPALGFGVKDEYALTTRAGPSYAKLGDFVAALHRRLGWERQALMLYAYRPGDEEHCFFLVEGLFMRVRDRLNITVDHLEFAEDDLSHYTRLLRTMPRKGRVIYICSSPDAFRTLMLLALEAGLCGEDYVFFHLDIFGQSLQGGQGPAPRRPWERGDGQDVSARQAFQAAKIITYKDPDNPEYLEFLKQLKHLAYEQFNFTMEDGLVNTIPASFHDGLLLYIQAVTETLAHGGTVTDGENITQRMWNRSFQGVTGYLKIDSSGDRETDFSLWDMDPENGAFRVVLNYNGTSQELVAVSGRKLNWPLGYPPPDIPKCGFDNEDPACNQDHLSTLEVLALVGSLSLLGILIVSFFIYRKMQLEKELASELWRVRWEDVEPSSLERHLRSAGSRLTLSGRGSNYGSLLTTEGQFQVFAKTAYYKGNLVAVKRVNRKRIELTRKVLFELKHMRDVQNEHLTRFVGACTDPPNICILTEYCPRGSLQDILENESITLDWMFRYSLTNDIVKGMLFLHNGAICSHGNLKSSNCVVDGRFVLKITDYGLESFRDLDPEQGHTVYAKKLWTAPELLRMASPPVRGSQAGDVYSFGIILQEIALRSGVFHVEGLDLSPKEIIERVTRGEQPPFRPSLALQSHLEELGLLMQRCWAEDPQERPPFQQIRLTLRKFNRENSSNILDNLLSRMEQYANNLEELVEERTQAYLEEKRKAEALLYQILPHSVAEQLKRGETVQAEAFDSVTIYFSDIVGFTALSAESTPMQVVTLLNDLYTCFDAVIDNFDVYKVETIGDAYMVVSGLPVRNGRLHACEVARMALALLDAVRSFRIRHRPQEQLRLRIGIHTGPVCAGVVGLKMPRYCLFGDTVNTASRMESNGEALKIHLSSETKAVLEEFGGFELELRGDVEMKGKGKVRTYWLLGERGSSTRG
Procedure, shortened: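 cGMP-sensor HEK293/hNpr1 cells, 1500/well, plated overnight at 37C. 2% GloSensor reagent, 2 h RT. Compound (23 nL pin transfer) 30 min RT, baseline luminescence pre-read. 0.1 nM hNppA, 20 min RT, post-read.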

[9] = target: T1, Tyrosine-protein phosphatase non-receptor type substrate 1 (Homo sapiens) + Leukocyte surface antigen CD47 (Homo sapiens) (UniProt P78324+Q08722); assay: CD47-SIRPalpha protein protein interaction - LANCE assay qHTS validation (AID 1347057; active = well fitted curve in the direction sought with a large enough effect in the signal ratio, with a control signal flat, not every such curve was filed as active; the % refers to the signal ratio); conditions: Recombinant CD47-His / biotin-SIRPalpha, TR-FRET ratio; series mostly up to 38.3 µM
T1 sequence (P78324 whole entry, looked up, the tested form may be a part): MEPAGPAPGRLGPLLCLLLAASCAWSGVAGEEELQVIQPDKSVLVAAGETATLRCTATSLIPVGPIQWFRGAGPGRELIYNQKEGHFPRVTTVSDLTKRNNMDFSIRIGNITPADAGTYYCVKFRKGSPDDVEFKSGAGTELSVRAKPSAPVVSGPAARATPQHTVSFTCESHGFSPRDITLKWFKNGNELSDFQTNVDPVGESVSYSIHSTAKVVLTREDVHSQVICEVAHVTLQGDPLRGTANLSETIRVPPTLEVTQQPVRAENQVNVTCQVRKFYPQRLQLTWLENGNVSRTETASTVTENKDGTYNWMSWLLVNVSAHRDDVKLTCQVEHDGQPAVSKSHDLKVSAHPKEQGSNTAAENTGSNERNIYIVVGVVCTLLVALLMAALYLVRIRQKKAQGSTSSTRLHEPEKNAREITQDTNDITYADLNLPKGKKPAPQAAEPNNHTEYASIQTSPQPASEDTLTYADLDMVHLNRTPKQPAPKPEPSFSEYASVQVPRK
T1 sequence (Q08722 whole entry, looked up, the tested form may be a part): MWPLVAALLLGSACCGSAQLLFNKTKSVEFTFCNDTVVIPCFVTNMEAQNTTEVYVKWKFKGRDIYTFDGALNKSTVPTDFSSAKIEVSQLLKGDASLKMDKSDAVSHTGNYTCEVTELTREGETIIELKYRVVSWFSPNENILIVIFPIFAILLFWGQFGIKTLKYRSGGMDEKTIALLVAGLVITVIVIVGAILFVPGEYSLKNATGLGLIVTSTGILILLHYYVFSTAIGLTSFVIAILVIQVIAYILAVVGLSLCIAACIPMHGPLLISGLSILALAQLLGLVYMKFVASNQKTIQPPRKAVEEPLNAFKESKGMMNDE
Procedure, shortened: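 Inhibition of soluble CD47/SIRPalpha ectodomain association by titrated compounds, measured as 665/615 nm time-resolved FRET ratio after sequential 30 min room-temperature incubations.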

[10] = target: T1, Tyrosine-protein phosphatase non-receptor type substrate 1 (Homo sapiens) + Leukocyte surface antigen CD47 (Homo sapiens); assay: CD47-SIRPalpha protein protein interaction - HTRF assay qHTS validation (AID 1347058; active = well fitted curve in the direction sought with a large enough effect in the signal ratio, not every such curve was filed as active; the % refers to the signal ratio); conditions: TR-FRET HTRF CD47-His / biotin-SIRPalpha binding, ratio 665/615; series mostly up to 38.3 µM
Procedure, shortened: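 Soluble extracellular domains (6His-CD47, Avi-tag-biotinylated SIRPalpha) in PBS pH 7.4 with 0.05% IGEPAL CA-630. Compounds were preincubated 30 min at RT with CD47 and anti-His-Eu, then SIRPalpha and SAV-XL665 were added. TR-FRET 665/615 ratio.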

[11] = target: T1, Tyrosine-protein phosphatase non-receptor type substrate 1 (Homo sapiens) + Leukocyte surface antigen CD47 (Homo sapiens); assay: CD47-SIRPalpha protein protein interaction - Alpha assay qHTS validation (AID 1347059); conditions: AlphaScreen CD47-His/biotin-SIRPalpha binding, LOPAC; series mostly up to 38.3 µM;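 also: bead proximity luminescence from CD47 binding SIRPalpha after compound preincubation with SIRPalpha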
Procedure, shortened: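 SIRPalpha-biotin 25 nM + cpd, 30 min RT, dark; add CD47-His 12.5 nM, 30 min; add Ni-NTA/SAV beads 10 ug/mL, 30 min; AlphaScreen. Buffer PBS pH 7.4 + 0.05% IGEPAL CA-630. Non-biotinylated SIRPalpha as control inhibitor.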

[12] = target: Parathyroid hormone/parathyroid hormone-related peptide receptor (Homo sapiens) (UniProt Q03431); assay: qHTS for PTHR1 Agonists: Optimization Screen against the NCGC LOPAC library (AID 1347079); conditions: HEK293 GP2 PTHR1 GloSensor cAMP luminescence, 1 h; series mostly up to 57.1 µM;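 also: GloSensor cAMP luminescence in HEK-293 GP2 cells expressing human PTHR1 with IBMX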
Parathyroid hormone/parathyroid hormone-related peptide receptor (Homo sapiens), sequence (Q03431 whole entry, looked up): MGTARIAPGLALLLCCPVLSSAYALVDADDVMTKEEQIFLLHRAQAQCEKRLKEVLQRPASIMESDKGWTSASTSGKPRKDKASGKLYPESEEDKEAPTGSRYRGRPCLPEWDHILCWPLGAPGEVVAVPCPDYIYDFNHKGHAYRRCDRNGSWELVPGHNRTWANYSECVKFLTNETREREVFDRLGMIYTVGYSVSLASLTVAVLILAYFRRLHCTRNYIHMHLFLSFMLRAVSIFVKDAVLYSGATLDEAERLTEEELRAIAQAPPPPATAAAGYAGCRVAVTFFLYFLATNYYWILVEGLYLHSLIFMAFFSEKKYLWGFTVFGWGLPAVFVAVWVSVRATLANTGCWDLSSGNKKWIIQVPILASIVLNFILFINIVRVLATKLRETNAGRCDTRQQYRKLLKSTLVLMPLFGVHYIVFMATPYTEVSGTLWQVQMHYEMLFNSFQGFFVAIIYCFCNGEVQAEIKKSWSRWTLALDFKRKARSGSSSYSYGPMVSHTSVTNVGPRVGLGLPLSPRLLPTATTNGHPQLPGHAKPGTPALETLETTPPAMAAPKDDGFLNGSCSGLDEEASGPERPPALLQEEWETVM
Procedure, shortened: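 Signal increase flags agonism. GP2 cells, derived from HEK-293, express human PTHR1 and a GloSensor cAMP construct.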

[13] = qHTS of pediatric cancer cell lines to identify multiple opportunities for drug repurposing: Primary screen for TC32 cells (AID 1347089); conditions: TC32 Ewing sarcoma viability, CellTiter-Glo luminescence, 48 h; series mostly up to 45.8 µM; also: nearly all actives have a fitted effect of over 60% in size; also: potency is read from the fitted curve at half-maximal effect
Procedure, shortened: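 Luminescent CellTiter-Glo read-out of metabolically active TC32 cells after 48 h compound exposure. Primary: MIPE 11-point, 0.78 nM–46 µM; NPC 8-point, 0.59 nM–46 µM. Confirmatory: 11-point dilutions.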

[14] = qHTS of pediatric cancer cell lines to identify multiple opportunities for drug repurposing: Primary screen for DAOY cells (AID 1347090); conditions: DAOY medulloblastoma viability, CellTiter-Glo luminescence, 48 h; series mostly up to 46 µM; also: nearly all actives have a fitted effect of over 55% in size; also: potency is read from the fitted curve at half-maximal effect
Procedure, shortened: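 Viability measured as metabolically active cells via CellTiter-Glo luminescence following 48 hours of compound exposure, 11-point dilutions in confirmatory testing. 500-1,000 cells/well plated 5 hours before dosing; controls were DMSO and 2.3 µM bortezomib.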

[15] = P-glycoprotein substrates identified in KB-3-1 adenocarcinoma cell line, qHTS therapeutic library screen (AID 1346986); conditions: KB-3-1 parental cells viability, CellTiter-Glo, 72 h; series mostly up to 44.5 µM; also: nearly all actives have a fitted effect of over 60% in size
Procedure, shortened: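 Viability by CellTiter-Glo after 72 h compound exposure at 37 degree C, 5% CO2. Cytotoxic call: curve class -1.1 to -2.4, maximum response >50%, AC50 < 10 uM, compared across KB-3-1 and P-gp-overexpressing KB-8-5-11.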

[16] = NS1 protein of Zika virus - qHTS assay to identify small molecule inhibitors in human HEK 293 cells (AID 1347053); conditions: HEK293 ZIKV MR766 infection, NS1 TR-FRET, 24 h; series mostly up to 46.1 µM; also: nearly all actives have a fitted effect of over 55% in size
Procedure, shortened: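 Compound-treated (1 h pre-infection) HEK 293 cells infected with ZIKV MR766, MOI = 0.5; after 24 h at 37 C, NS1 read by TR-FRET; data normalized to uninfected and infected controls.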

[17] = qHTS assay for measurement of the activity of small molecule inhibitors on Zika virus induced Caspase-3 activity in human astrocytoma cells (AID 1224859); conditions: SNB-19 ZIKV-induced caspase-3/7, luminescence, 6 h; series mostly up to 45.7 µM
Procedure, shortened: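 Percent inhibition of virus-induced caspase-3/7 signal is calculated against uninfected and ZIKV-infected control cells. Cells are SNB-19, infected at 2 FFU/cell for 6 h after 1 h compound exposure.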

[18] = target: Atrial natriuretic peptide receptor 2 (Homo sapiens) (UniProt P20594); assay: Natriuretic polypeptide receptor (hNpr2) antagonism - Pilot subtype selectivity assay (AID 1347050; calls by dose curve); conditions: NPR2-expressing cells, cGMP antagonist-mode read-out; series mostly up to 38.3 µM
Atrial natriuretic peptide receptor 2 (Homo sapiens), sequence (P20594 whole entry, looked up): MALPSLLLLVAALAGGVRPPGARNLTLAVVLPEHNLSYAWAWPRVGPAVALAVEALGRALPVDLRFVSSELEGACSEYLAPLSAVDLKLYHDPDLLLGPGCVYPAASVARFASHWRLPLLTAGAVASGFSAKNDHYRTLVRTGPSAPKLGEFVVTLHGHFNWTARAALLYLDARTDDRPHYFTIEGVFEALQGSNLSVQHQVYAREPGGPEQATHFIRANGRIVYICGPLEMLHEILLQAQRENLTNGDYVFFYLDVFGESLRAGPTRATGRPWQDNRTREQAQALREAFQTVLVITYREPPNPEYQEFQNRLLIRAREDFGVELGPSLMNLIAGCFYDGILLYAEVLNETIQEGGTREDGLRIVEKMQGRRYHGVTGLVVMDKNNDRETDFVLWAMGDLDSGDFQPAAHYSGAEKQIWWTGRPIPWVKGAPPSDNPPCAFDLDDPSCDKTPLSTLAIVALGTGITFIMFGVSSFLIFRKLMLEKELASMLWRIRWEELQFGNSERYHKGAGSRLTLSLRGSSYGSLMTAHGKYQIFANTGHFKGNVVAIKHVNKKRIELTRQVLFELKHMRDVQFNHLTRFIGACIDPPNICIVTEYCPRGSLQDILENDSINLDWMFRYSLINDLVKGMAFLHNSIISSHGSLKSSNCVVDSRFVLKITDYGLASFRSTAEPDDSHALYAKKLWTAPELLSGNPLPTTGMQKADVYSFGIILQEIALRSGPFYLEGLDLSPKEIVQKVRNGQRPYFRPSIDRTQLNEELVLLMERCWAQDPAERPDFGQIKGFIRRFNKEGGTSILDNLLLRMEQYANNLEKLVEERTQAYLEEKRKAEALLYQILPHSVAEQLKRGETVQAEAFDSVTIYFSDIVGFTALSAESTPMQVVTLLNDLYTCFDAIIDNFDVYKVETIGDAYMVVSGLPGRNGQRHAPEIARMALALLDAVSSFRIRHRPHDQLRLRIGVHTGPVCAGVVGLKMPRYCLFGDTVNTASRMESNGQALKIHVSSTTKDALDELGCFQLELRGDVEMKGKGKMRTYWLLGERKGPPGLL
Procedure, shortened: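 Luminescence from a genetically encoded cGMP luciferase biosensor in hNpr2-expressing HEK293 cells is read before and 20 min after adding 1 nM hNppC. Test compounds, in interplate 1:5 titrations, are added 30-50 min ahead of the agonist.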

Measured: Potency

CN1CC(=O)N/C1=N/C(=O)Nc1cccc(Cl)c1
not listed: [15] | [16] | [17] | [18]
inactive: all other assays above

CC[C@H]1OC(=O)[C@H](C)[C@@H](O[C@H]2C[C@@](C)(OC)[C@@H](O)[C@H](C)O2)[C@H](C)[C@@H](O[C@@H]2O[C@H](C)C[C@H](N(C)C)[C@H]2O)[C@](C)(O)C[C@@H](C)C(=O)[C@H](C)[C@@H](O)[C@]1(C)O
inactive: [1] | [2]

COc1cc(/C=C/C(=O)N2CCN(CC(=O)N3CCCC3)CC2)cc(OC)c1OC
inactive: [1] | [2] | [15] | [6]

CCCCCC[C@@H](O)C/C=C\CCCCCCCC(=O)O
inactive: [1] | [2] | [6]

Nc1ccc(O)c(C(=O)O)c1
inactive: [1] | [2] | [6] | [16] | [13] | [14]

CCCCC[C@H](O)/C=C/[C@@H]1[C@@H](C/C=C\CCCC(=O)O)[C@@H](O)C[C@H]1O
inactive: [1] | [2] | [6]

CC[C@H]1OC(=O)[C@H](C)C(=O)[C@H](C)[C@@H](O[C@@H]2O[C@H](C)C[C@H](N(C)C)[C@H]2O)[C@](C)(OC)C[C@@H](C)C(=O)[C@H](C)[C@H]2N(CCCCn3cnc(-c4cccnc4)c3)C(=O)O[C@]12C
inactive: [1] | [2] | [6]

N=C1N=C(N)c2cc3ccccc3cc21
active: [14] 24.3 µM
inactive: [17] | [13]

COC(=O)[C@H]1[C@H]2C[C@@H]3c4[nH]c5cc(OC)ccc5c4CCN3C[C@H]2C[C@@H](OC(=O)/C=C/c2cc(OC)c(OC)c(OC)c2)[C@@H]1OC
inactive: [1] | [2] | [15] | [6]

CO/N=C(\C(=O)N[C@@H]1C(=O)N2C(C(=O)O)=C(COC(C)=O)CS[C@H]12)c1csc(N)n1 (stereo in doubt)
inactive: [1] | [2] | [6]

C[N+]1(C)[C@@H]2CC(OC(=O)[C@H](CO)c3ccccc3)C[C@H]1[C@@H]1O[C@@H]12 (stereo not given in full)
inactive: [17] | [13] | [14]

C=CC(N)CCC(=O)O (stereo not given)
inactive: [1] | [2] | [6] | [7] | [8] | [18] | [9] | [10] | [11] | [12]

O=C(O)[C@H](CC(=O)N1C[C@H]2CCCC[C@H]2C1)Cc1ccccc1
inactive: [1] | [2] | [6]

CC1(C)[C@@H](O[C@H]2O[C@H](C(=O)O)[C@@H](O)[C@H](O)[C@H]2O[C@@H]2O[C@H](C(=O)O)[C@@H](O)[C@H](O)[C@H]2O)CC[C@]2(C)[C@H]3C(=O)C=C4[C@@H]5C[C@@](C)(C(=O)O)CC[C@]5(C)CC[C@@]4(C)[C@]3(C)CC[C@@H]12
inactive: [1] | [2] | [15]

O=C(Nc1ccc(C(=O)O)c(O)c1)c1ccccc1
inactive: [1] | [2] | [6] | [16] | [13] | [14]

CN1[C@@H]2CC[C@H]1CC(OC(=O)C(CO)c1ccccc1)C2 (stereo not given in full)
inactive: [1] | [2] | [6]

CCCCCCCCCCCCOCCO
inactive: [17] | [13] | [14]

C[S+](CC[C@H](N)C(=O)O)C[C@H]1O[C@@H](n2cnc3c(N)ncnc32)[C@H](O)[C@@H]1O (stereo not given in full)
inactive: [1] | [2] | [6]

O=C(O)[C@H](O)[C@@H](O)[C@H](O)[C@H](O)CO
inactive: [1] | [2] | [6]

CN(C)c1ccc(C(=C2C=CC(=[N+](C)C)C=C2)c2ccccc2)cc1
inactive: [17]
active: [13] 0.105 µM | [14] 0.106 µM

COC(=O)c1nc(Cl)c(Cl)nc1N
active: [13] 3.33 µM | [14] 1.33 µM
inactive: [17]

O=C(O)Cc1ccc2c(c1)C(=O)c1ccccc1CO2
inactive: [17] | [13] | [14]

O=C(O)Cc1ccc(-c2ccccc2)cc1
inactive: [1] | [2] | [6] | [16] | [13] | [14]

COc1cc(NC(C)CCCN)c2ncccc2c1 (stereo not given)
active: [13] 16.7 µM
inactive: [1] | [2] | [6] | [16] | [14]

CCN(CC)c1ncnc2c1ncn2[C@@H]1O[C@H](COP(=O)(O)OP(=O)(O)C(Br)(Br)P(=O)(O)O)[C@@H](O)[C@H]1O
inactive: [7] | [8] | [18] | [16] | [9] | [10] | [11]

CN(C)CCn1nnnc1SCC1=C(C(=O)O)N2C(=O)[C@@H](NC(=O)Cc3csc(N)n3)[C@H]2SC1
inactive: [1] | [2] | [16] | [13] | [14]

O=c1[nH]c2cc(Cl)c(Cl)cc2[nH]c1=O
inactive: [7] | [8] | [18]

CN1CCN(c2cc3c(nn2)Oc2ccccc2N3C)CC1
inactive: [1] | [2] | [16] | [13] | [14]

C/C(=N\O)c1ccc(OCC(=O)N2CCCCC2)cc1
inactive: [15] | [13] | [14]

C#CC1(O)CC[C@H]2[C@@H]3CCC4=CCCC[C@@H]4[C@H]3CC[C@@]21C (stereo not given in full)
inactive: [1] | [2] | [16] | [13]

N=c1ccn2c(n1)O[C@H]1[C@H](O)[C@@H](CO)O[C@H]12
inactive: [1] | [2] | [7] | [8] | [18] | [9] | [10]

CC(C(=O)O)c1ccc(C(=O)c2cccs2)cc1 (stereo not given)
inactive: [1] | [2] | [13] | [14]

COC(=O)C1=C(C)NC(C)=C(C(=O)OC)C1c1cccc(NC(=O)NCCCN2CCC(c3cccc(OC)c3)CC2)c1
inactive: [6] | [9] | [10] | [11]
